Reference: the supplement of paper PMC6555819

The sequences below were run on VDR:RXRa (NR concentration 270 nM, RXRa partner concentration 90 nM) (assay: PBM binding z-score (relative to random genomic background probes); higher = stronger binding; sequences stand for … in GC…GCGATTGACAGCGTAGAATGAAGG).
Protocol: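 Protein-binding microarray (Agilent 4x180K custom design, double-stranded 60-nt probes: 5' GC cap, 34-nt variable region, 24-nt constant primer region; full probe sequence given). Purified or IVT nuclear receptor:RXRα heterodimers (3:1 NR:RXRα, mostly 270:90 nM) or homodimers were incubated for 1 h in PBS with 2% milk and no ligand, then detected with Alexa488 antibodies. Fluorescence from o1-orientation probes (~5 replicates averaged) was converted to z-scores against 500 random hg19 background probes. Variable regions are seed direct-repeat (DR0–DR5) sites, all their single-nucleotide variants and half-site ablations.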

Row | Sequence | PBM binding z-score
1 | CGTCAAAGTTCAACTAAGGGAACGTAAAGCACGC | 4.35
2 | CCTCGGAGGACAACAGAAGGTCAGAGCTGCCAGA | 1.35
3 | AGTCAAAGTTCATTAGGTAACGTAAGATTCAGCT | 4.72
4 | TAGGCTAGGTCATGCGGGCCAGTATAGTGTCGGC | 2.63
5 | TCTTGTAGAACAAAGGTTAAGAAAGCCGAAGCCT | 1.18
6 | TAGCCTAGGTCATGGGGGCCAGTATAGTGTCGGC | 5.43
7 | GCAGACAGGGGAAACGCAGGTAACTCAGGGTGGC | -0.768
8 | TCGCCTAGGTCAGATCGGGCCAGTATACGCTATA | 0.717
9 | ATTATTAGTTGAGACGAGGGCAACCGATAGGTTG | 1.29
10 | CCTCGGAGGACATCAGGAGGTCAGAGCTGCCAGA | 1.99
11 | CGAACGAGGGCTTGAGTTGATAGCAAATGCCGAT | -0.282
12 | GCTATTAGTTGAACGGGCAACCGAATGATTCTCG | -0.187
13 | CATACAGGGTCAGCTAGGCCGGAGTAGGGACGGC | 3.08
14 | CTCGAAAGGTCGGTTTAGGTGAGTATACGGATAA | 1.28
15 | TCTGCTAGGTCAGTTGGTCGGCTAACGAGCTGCC | 0.0498
16 | TCATATAGGTAATGGTGAAAGTCGAACGATATGA | 0.243
17 | AGTCAAAGTTAAGGACGAGGTAACGTAAAGCACG | -0.131
18 | ACTTACGGGTCAGCGAGGTTATAGCACGCGTATA | 6.97
19 | CCTAGCAGTCCAGGGTCACTCAAGCATTTCGCTT | 2.69
20 | TCTGCTAGGTCATTTGGTCAGCTAACGAGCTGCC | 2.21

Row | Sequence | PBM binding z-score
21 | AGAACGAGGGCAATGAGTTGGTAGCACGGGTGGC | 4.09
22 | CTCGAAAGGTCGGTTGAGGGGAGTATACGGATAA | 1.24
23 | CCTACTGGGCCACGAAAGATCATTGATTCAGTGA | -0.306
24 | GCAGAAAGGTGAAACGCAGGTAACTCAGGGTGGC | 0.145
25 | ATCTCTAGGTAAGATTCAGTTCAGTGAAGAACGC | 0.961
26 | TAGCATAGGTCAGATCGGGCCAGTATACGCTATA | 1.77
27 | ATCTCTAGGTAAAGTTCAGTGCAAGATCGATAGA | 1.87
28 | TCTATCAGTTGATTAGGGCAACCGAAACAGCGGA | 0.419
29 | CCTACTGGGCCATCAGGTTATTGATATCAACGTT | 0.0822
30 | ATCTATAGGTAACAAGTTCAGTGAAAGAGAGGAC | 2.43
31 | GCTCGGAGGACAGGGTCAGAGCTTTGTCCGTAGA | 1.08
32 | GCATACAGGTAATACAAGGTGAAAGTCCGATTGT | 0.492
33 | TCTATTAGTTGATTCGGGCAACCGAAACAGCGGA | 0.506
34 | ACCCGGAGGACAAAGGTCAGAGCTACGCCAGTGA | 3.2
35 | TCTGCTAGGTCCGTTGGTCAGCTAACGAGCTGCC | -0.499
36 | CCTTACGCGTCACGAGGTTATAGCACGACGAGCG | 0.899
37 | ATCTCTAGGTATCCAAGTTCAGTGAATGCCGAAC | 2.38
38 | CCTATTAGTTGACCATAAGGGAAACCGAAGCTCG | 0.226
39 | CGAACGAGGGCATGAGTTTATAGCAAATGCCGAT | 3.02
40 | ACAGACAGGTGAGTGAAGGTACCTCAGCTGGACG | -0.805
